Source: PubChem BioAssay AID1259421 (Broad Institute, 2018)
Values joined by “and” are separate entries in the source; they are usually repeats but may differ in a detail not shown here. Identical values can stand only once. Screen size: about 6,400 compounds; about 610 (9.5%) were called active. This is one part of a sample in which actives are shown more often than they occur. No stated cut-off is given here; in the data, active means activity change below about -70%; inconclusive means no clear call, values can overlap the other calls; inactive means above that. More than one record can exist for a structure, and the calls need not agree.

Experiment: Toxoplasma gondii ME49Luc growth in HeLa cells, luciferase, no IFN-y, primary screen (AID 1259421)
Settings: T. gondii ME49Luc in HeLa, 72 h, stronger effect = lower value, concentration not given here

Compound | activity change, negative = inhibition
COc1ccc(C[C@H](NC(=O)[C@H](C)NC(=O)CN2CCOCC2)C(=O)N[C@@H](Cc2ccccc2)C(=O)[C@]2(C)CO2)cc1 | -76% (active)
O=C(CCCCCCC(=O)Nc1ccccc1)NO | -84% (active) and -91.4% (active) and -89.3% (active)
NCCCCN=C(N)N | 12.5% (inactive)
NCCCCCc1cnc[nH]1 | 11% (inactive)
CCOC(=O)C1=C(N)Oc2ccc(Br)cc2[C@H]1[C@H](C#N)C(=O)OCC | -65.8% (inactive)
C[C@@H]1CN(Cc2ccc(F)cc2)[C@@H](C)CN1C(=O)c1cc2c(C(=O)C(=O)N(C)C)cn(C)c2cc1Cl | -1.84% (inactive)
C=C1CCC2[C@](C)(CO)[C@H](O)CC[C@@]2(C)[C@@H]1C/C=C1/C(=O)OC[C@H]1O (stereo not given in full) | 9.67% (inactive)
CC(=O)N[C@@H](C=O)[C@@H](O)[C@H](O)[C@H](O)CO | 11.9% (inactive)
COc1ccc2c(c1)OCC(Cc1ccc(OC)c(OC(C)=O)c1)C2=O (stereo not given) | -72% (active)
CCOC(=O)c1cnc2oc3ccc(O)cc3c2c1-c1ccccc1 | 6.27% (inactive)
CC(NC(=O)Cc1cc(F)cc(F)c1)C(=O)NC(C(=O)OC(C)(C)C)c1ccccc1 (stereo not given) | 5.05% (inactive)
Cc1nc2c(-c3cnc(N)nc3)nc(N3CCOCC3)nc2n1C(C)C | -14% (inactive)
Nc1ccccc1NC(=O)c1ccc(CNC(=O)OCc2cccnc2)cc1 | -0.731% (inactive) and 6.65% (inactive)
CN(Cc1cnc2nc(N)nc(N)c2n1)c1ccc(C(=O)N[C@@H](CCC(=O)O)C(=O)O)cc1 | -80.9% (active) and -28.7% (inactive)
CC(=O)c1ccc(N2CCOCC2)cc1O | 0.777% (inactive)
CC(=O)O[C@H]1C[C@@H](OC(C)=O)C(C)(C)C2C[C@@H](OC(C)=O)[C@]3(C)C(CC[C@@]4(C)[C@H](c5ccoc5)OC(=O)[C@H]5O[C@]543)[C@]21C (stereo not given in full) | 0.452% (inactive)
O=C(NOCC1CC1)c1ccc(F)c(F)c1Nc1ccc(I)cc1Cl | 11.9% (inactive)
C=C1/C(=C\C=C2/CCC[C@]3(C)[C@@H]([C@H](C)CCCC(O)(C(F)(F)F)C(F)(F)F)CC[C@@H]23)C[C@@H](O)C[C@@H]1O | 7.67% (inactive)
O=c1[nH]c2cc(Cl)c(Cl)cc2[nH]c1=O | -86.2% (active)
CC[C@H](CC#N)OC(=O)N[C@@H](C)c1cccc(NC(=O)Nc2ccc(-c3cnco3)c(OC)c2)c1 | -82% (active)
NC(CC(F)C(=O)O)C(=O)O (stereo not given) | 4.86% (inactive)
CC(C)c1ccc2c(c1)CCC1[C@](C)(CN)CCC[C@]21C (stereo not given in full) | 3.16% (inactive)
CNC(=O)c1ccc(-c2cnc3ncc(Cc4ccc5ncccc5c4)n3n2)cc1F | -3.07% (inactive)
CCc1cc(Cl)c(OC)c(C(=O)NCC2CCCN2CC)c1O (stereo not given) | 0.175% (inactive)

Compound | activity change, negative = inhibition
O=C(NCCCCN1CCOCC1)c1cc2ccccc2o1 | 0.553% (inactive)
CC12CCC3c4ccc(OC(=O)c5ccccc5)cc4CCC3C1CCC2O (stereo not given) | -15.9% (inactive)
O=C(O)COCCN1CCN([C@H](c2ccccc2)c2ccc(Cl)cc2)CC1 | -64.2% (inactive)
OC[C@@]1(O)OC[C@@H](O)[C@@H](O)[C@@H]1O | 7.13% (inactive)
O=c1c2ccccc2oc2ccccc12 | 16.7% (inactive)
Nc1nc(=S)c2ncn([C@@H]3O[C@H](CO)[C@@H](O)[C@H]3O)c2[nH]1 | -79.5% (active)
CC1(C)O[C@@H]2CC3C4CCC5=CC(=O)CCC5(C)C4(F)C(O)CC3(C)[C@]2(C(=O)CCl)O1 (stereo not given in full) | -3.24% (inactive) and 2.55% (inactive)
COc1cccc(-c2cc(=O)c3cc(OC)ccc3o2)c1 | 316% (inactive)
Cc1[nH]c(/C=C2\C(=O)Nc3ccc(S(=O)(=O)Cc4c(Cl)cccc4Cl)cc32)c(C)c1C(=O)N1CCC[C@@H]1CN1CCCC1 | -78.2% (active) and -84% (active) and -67.3% (inactive)
C=CC(C)(O)CCC=C(C)C (stereo not given) | 11.3% (inactive)
Nc1nc(Nc2ccccc2)nc2c1ncn2C1OC(CO)C(O)C1O (stereo not given) | 3.98% (inactive)
NS(=O)(=O)c1cccc2c1c([N+](=O)[O-])cc1[nH]c(=O)c(=O)[nH]c12 | 4.26% (inactive) and 1.99% (inactive) and 17.2% (inactive)
OCc1cc2ncnc(Nc3ccc(O)c(Br)c3)c2cc1CO | -79.3% (active)
CCN(Cc1cccc(S(=O)(=O)O)c1)c1cccc(C(=C2C=CC(=[N+](CC)Cc3cccc(S(=O)(=O)O)c3)C=C2)c2ccc(O)cc2S(=O)(=O)O)c1 | -44.9% (inactive)
CCOc1ccc2nc(SCCN3CCOCC3)[nH]c2c1 | 17.7% (inactive)
COc1cc(OC)cc(OC)c1 | 10% (inactive)
CCOc1cc2ncc(C#N)c(Nc3ccc(F)c(Cl)c3)c2cc1NC(=O)/C=C/CN(C)C | -84.3% (active)
Oc1cc2c(c(Cl)c1O)CCNC[C@@H]2c1ccccc1 | -18.1% (inactive)
O=c1cc(-c2ccccc2)oc2cc(O)ccc12 | 60.2% (inactive)
CCCCCCCCN=c1ccn(CCCCCCCCCCn2ccc(=NCCCCCCCC)cc2)cc1 | -74.7% (active)
Cc1cc(OCCCS(C)(=O)=O)cc(C)c1-c1cccc(COc2ccc3c(c2)OC[C@H]3CC(=O)O)c1 | 15.8% (inactive)
Nc1ncnc2c1ncn2CCOCP(=O)(O)O | 5.36% (inactive)
COc1cc([C@@H]2c3cc4c(cc3[C@@H](O[C@@H]3O[C@@H]5CO[C@@H](C)O[C@H]5[C@H](O)[C@H]3O)[C@H]3COC(=O)[C@H]23)OCO4)cc(OC)c1O | -10.1% (inactive) and -3.38% (inactive) and 9.65% (inactive)
O=C(O)Cc1ccc2c(c1)C(=O)c1ccccc1CO2 | 19.3% (inactive)

Compound | activity change, negative = inhibition
Nc1ccc(-c2ccc3ncc4ccc(=O)n(-c5cccc(C(F)(F)F)c5)c4c3c2)cn1 | -76.7% (active)
COc1cc2nc(N3CCCN(C)CC3)nc(NC3CCN(Cc4ccccc4)CC3)c2cc1OC | -91.5% (active)
N[C@@H]1CCCC[C@H]1N.O=C(O)C(=O)O.[Pt] | 10.5% (inactive)
NC(=O)c1[nH]cnc1O | 5.36% (inactive)
c1cc(OCCN2CCCCC2)cc(-c2n[nH]c3ccc(-c4ncn[nH]4)cc23)c1 | -32.3% (inactive)
Cc1ccc(/C=C2\CNC/C(=C\c3ccc(C)cc3)C2=O)cc1 | -83.2% (active)
N#C/C(=C\c1ccc(O)c(O)c1)C(=O)OCCc1cccs1 | 2.66% (inactive)
COc1ccc2c(=O)c(CC(=O)O)coc2c1 | 4.96% (inactive)
O=C(O)CCCN1CCC(O[C@@H](c2ccc(Cl)cc2)c2ccccn2)CC1 | 24.8% (inactive)
Cc1[nH]cnc1CN1CCc2c(c3ccccc3n2C)C1=O | 17% (inactive)
CC(C)CC(NC(=O)N1CCCCCC1)C(=O)NC(Cc1cn(C)c2ccccc12)C(=O)NC(Cc1ccccn1)C(=O)O (stereo not given) | 5.64% (inactive)
CC(C)C[C@H](NC(=O)[C@@H](NC(=O)c1cccc(-c2ccccc2)n1)[C@@H](C)O)B(O)O | -75.2% (active) and -70.7% (active)
C[C@@H](Oc1ccc2[nH]nc(/C=C/c3cnn(CCO)c3)c2c1)c1c(Cl)cncc1Cl | -81.2% (active)
C[C@]12CC[C@@H]3c4ccc(O)cc4CC[C@H]3[C@@H]1CCC2=O | -66.6% (inactive) and -57.7% (inactive)
C#C[C@]1(O)CCC2C3CCc4cc(O)ccc4C3CC[C@@]21C (stereo not given in full) | -81.3% (active)
Nc1[nH]nc2nnc(-c3c(-c4ccccc4)nn4ccccc34)cc12 | -19.2% (inactive)
OCc1ccc(O[C@@H]2O[C@@H](CO)[C@@H](O)[C@H](O)[C@H]2O)cc1 | -0.0846% (inactive)
C=COCC(F)(F)F | 2.78% (inactive)
Cc1nccn1CC1CCC2C(C1=O)c1ccccc1N2C (stereo not given) | 8.1% (inactive)
CN(C)CCC1(c2ccc(Cl)cc2)Cc2ccccc2C(=O)O1 (stereo not given) | 24.4% (inactive) and 4.82% (inactive)
CN(C)c1cc(NC(=O)CNC(C)(C)C)c(O)c2c1C[C@H]1C[C@H]3[C@H](N(C)C)C(=O)C(C(N)=O)C(=O)[C@@]3(O)C(=O)C1C2=O (stereo not given in full) | 5.81% (inactive)
COc1ccc(/C=C/c2cc(O)cc(O[C@@H]3O[C@H](CO)[C@@H](O)[C@H](O)[C@H]3O)c2)cc1 | 12.1% (inactive)
